According to PubChem BioAssay (NCATS):
Values joined by “and” are separate entries in the source; they are usually repeats but may differ in a detail not shown here. Equal entries are not always repeated. Results filed as inconclusive are left out. Some compounds were tested as several samples or in several runs, with calls that do not always agree. Active and inactive are the calls of the source. Unless noted, calls come from the whole dose curve; as a rule, active = well fitted curve in either direction with a large enough effect (not every such curve was filed as active); inconclusive = small, poorly fitted or top-dose-only effect, or another doubt; inactive = flat fitted curve, though single readings scatter.

Assays:
[1] = AP1 Signaling Pathway (AID 357); conditions: ME-180 (cervical carcinoma) AP-1-bla reporter, EGF-induced, beta-lactamase ratio, 5 h; note: % is set by controls: 0 for no effect and ±100 for the full control effect
Outline: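 AP-1-bla ME-180 cells with beta-lactamase reporter under AP-1 response element, stimulated with EC50 EGF; compounds titrated, 5 hours at 37 degrees Celsius. CCF4 read at 460/530 nm ratio; positive and negative modulators judged by AC50.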

[2] = molecular target: Cytochrome P450 1A2 (Homo sapiens) (UniProt P05177); assay: p450-cyp1a2 (AID 410; calls by dose curve; note: potency is the fitted concentration of half-maximal effect;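 for activity change, negative = inhibition: -100% = full effect of reference inhibitor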); conditions: recombinant CYP1A2, luciferin-ME demethylation, luminescence; series mostly up to 57 µM
Outline: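 20nM CYP1A2 with 100uM Luciferin-ME (at Km) in 100mM KPO4; compound preincubated 10 min, NADPH regeneration added, 60 min at room temperature. Luciferin quantified by luminescence after detection reagent; normalized to 57 uM furafylline.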

[3] = NFAT Signaling Pathway (AID 444); conditions: Jurkat NFAT-bla M1, carbachol, beta-lactamase ratio, 5 h;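 note: carbachol stimulus at about its EC50 of 1 µM final; % is set by controls: 0 for no effect and ±100 for the full control effect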
Outline: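 Jurkat cells carrying an NFAT-driven β-lactamase reporter and co-transfected muscarinic M1 receptor were treated with compound plus carbachol (1 uM final, an EC50 level) for 5 h at 37 °C. CCF4 loading followed for 1 h at RT; 460/530 nm ratio gave %activity.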

[4] = Cell Viability - BJ (AID 421; calls by dose curve;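 note: potency is the fitted concentration of half-maximal effect; cells exposed to compound for 40 hours at 37 °C before readout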); conditions: BJ fibroblast viability, qHTS
Outline: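 Cytotoxicity in human BJ foreskin fibroblasts is scored as loss of cellular ATP after a 40-hour exposure, measured by luciferase luminescence. Controls are DMSO and 100 uM tamoxifen.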

[5] = Cell Viability - Jurkat (AID 426;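 active = dose-dependent loss of cell ATP signal giving a full or clear fitted curve, ranked by lower potency value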;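 note: potency is the fitted concentration of half-maximal effect; cells exposed to compound for 40 hours at 37 °C before ATP read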); conditions: qHTS
Outline: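 Jurkat (Clone E6-1) cells, 5000/well in complete medium, exposed to compounds for 40 hr at 37C; intracellular ATP measured by CellTiter-Glo luminescence after 20 min at room temperature. AC50 from Hill fits.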

[6] = Cell Viability - Hek293 (AID 427;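 active = compounds whose dose-response curve shows a full or clear partial loss of cell viability, called from curve shape rather than a numeric limit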;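 note: potency is the fitted concentration of half-maximal effect; cells exposed to compound for 40 hours at 37 °C before reading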); conditions: qHTS
Outline: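 qHTS, human embryonic kidney (adenovirus-transformed) cells; 40 hr cpd, 37 °C; CellTiter-Glo ATP luminescence. Norm: DMSO = 0, 100 uM tamoxifen = 100% inhibition. Hill-fit AC50.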

[7] = Cell Viability - HepG2 (AID 433; calls by dose curve;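 note: potency is the fitted concentration of half-maximal effect; potency for ATP loss meaning cytotoxicity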); conditions: qHTS
Outline: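 HepG2 cells, 1500 per well, treated 40 hr at 37 °C in complete medium; viability from intracellular ATP by CellTiter-Glo luminescence. Normalized to DMSO and 100 uM tamoxifen; AC50 from Hill fit of qHTS concentration-response.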

[8] = Cell Viability - MRC5 (AID 434; calls by dose curve;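 note: potency is the fitted concentration of half-maximal effect; potency reflects cytotoxicity seen as loss of intracellular ATP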); conditions: MRC5 lung fibroblast viability, qHTS
Outline: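 MRC5 normal human lung fibroblasts (1500/well) were treated with compounds for 40 hr at 37 °C in complete medium, and viable cells were measured as intracellular ATP by CellTiter-Glo luminescence. AC50 came from Hill fits, normalized to DMSO and 100 uM tamoxifen.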

[9] = Cell Viability - SK-N-SH (AID 435; calls by dose curve;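 note: potency is the fitted concentration of half-maximal effect; compound exposure lasted 40 h at 37 °C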); conditions: SK-N-SH neuroblastoma cell viability qHTS
Outline: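 SK-N-SH neuroblastoma cells (1500/well) treated 40 h at 37 °C in complete medium; viability read as cellular ATP by CellTiter-Glo luminescence. Normalized to DMSO and 100 uM tamoxifen; AC50 from Hill fits of qHTS concentration-response.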

Chain of Cytochrome P450 1A2 (Homo sapiens) (P05177 whole entry, looked up): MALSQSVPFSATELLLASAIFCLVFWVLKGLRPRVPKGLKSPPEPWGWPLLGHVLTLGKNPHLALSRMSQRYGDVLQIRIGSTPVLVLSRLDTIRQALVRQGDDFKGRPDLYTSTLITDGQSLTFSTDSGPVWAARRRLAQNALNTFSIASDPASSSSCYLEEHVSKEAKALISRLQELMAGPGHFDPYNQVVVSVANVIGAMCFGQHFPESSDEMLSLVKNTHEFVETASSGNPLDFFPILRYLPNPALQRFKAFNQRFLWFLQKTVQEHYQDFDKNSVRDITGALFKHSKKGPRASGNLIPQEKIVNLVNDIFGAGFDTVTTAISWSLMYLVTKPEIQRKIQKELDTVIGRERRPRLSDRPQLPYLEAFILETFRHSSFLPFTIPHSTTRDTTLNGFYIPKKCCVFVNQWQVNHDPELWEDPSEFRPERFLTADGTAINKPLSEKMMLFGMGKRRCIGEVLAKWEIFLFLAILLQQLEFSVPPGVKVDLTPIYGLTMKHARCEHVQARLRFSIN

CCOC(=O)C1=C(C)NC(C)=C(C(=O)OC)C1c1cccc(Cl)c1Cl (centres undefined)
activity change, negative = inhibition ([1]; at 17.2 µM (top of the series)): -7.25% (inactive)

Cc1nc2sccn2c(=O)c1CCN1CCC(=C(c2ccc(F)cc2)c2ccc(F)cc2)CC1
Potency [2]: inactive

CCCN(CCC)C(=O)C(CCC(=O)O)NC(=O)c1ccccc1 (centres undefined)
activity change, negative = inhibition ([1]; at 17.2 µM (top of the series)): 1.43% (inactive)
activity change, negative = inhibition ([3]; at 17.2 µM (top of the series)): -1.88% (inactive)

CSc1ccc(C(=O)c2[nH]c(=O)[nH]c2C)cc1
activity change, negative = inhibition ([1]; at 38 µM (top of the series)): -4.8% (inactive)
activity change, negative = inhibition ([3]; at 38 µM (top of the series)): -2.92% (inactive)

Cc1ccc(=O)n(-c2ccccc2)c1
activity change, negative = inhibition ([1]; at 38 µM (top of the series)): -0.00383% (inactive)
Potency [2]: inactive and 31.6 µM (active)
activity change, negative = inhibition ([3]; at 38 µM (top of the series)): 14.9% (inactive)

NC(=O)N1c2ccccc2C=Cc2ccccc21
activity change, negative = inhibition ([1]; at 17.2 µM (top of the series)): -5.62% (inactive) and 13.4% (inactive)
Potency [2]: inactive
Potency [4]: > 92 µM (inactive)
Potency [5]: > 92 µM (inactive)
Potency [6]: > 92 µM (inactive)
Potency [7]: > 92 µM (inactive)
Potency [8]: > 92 µM (inactive)
Potency [9]: > 92 µM (inactive)
activity change, negative = inhibition ([3]; at 17.2 µM (top of the series)): 3.6% (inactive)
activity change, negative = inhibition ([3]; at 38 µM (top of the series)): 3.87% (inactive)

COCCCC/C(=N\OCCN)c1ccc(C(F)(F)F)cc1
activity change, negative = inhibition ([1]; at 17.2 µM (top of the series)): 14.9% (inactive)
activity change, negative = inhibition ([3]; at 17.2 µM (top of the series)): 24.5% (inactive)

FC(F)(F)c1ccccc1-n1ccnc1
activity change, negative = inhibition ([1]; at 38 µM (top of the series)): 7.15% (inactive)
Potency [2]: 2.51 µM (active) and 251 nM (active)
activity change, negative = inhibition ([3]; at 38 µM (top of the series)): -3.5% (inactive)

O=C(O)CN(CCOCCOCCN(CC(=O)O)CC(=O)O)CC(=O)O
activity change, negative = inhibition ([1]; at 38 µM (top of the series)): 4.77% (inactive)
Potency [2]: inactive
activity change, negative = inhibition ([3]; at 38 µM (top of the series)): 0.822% (inactive)

C=CCc1ccccc1OCC(O)CNC(C)C (centres undefined)
activity change, negative = inhibition ([1]; at 17.2 µM (top of the series)): 12.6% (inactive)
activity change, negative = inhibition ([3]; at 17.2 µM (top of the series)): 5.58% (inactive)

CCN1CCc2nc(N)oc2CC1
activity change, negative = inhibition ([1]; at 38 µM (top of the series)): 9.25% (inactive)
Potency [2]: inactive
activity change, negative = inhibition ([3]; at 38 µM (top of the series)): -7.89% (inactive)

CN(C(=O)CCCOc1ccc2[nH]c(=O)ccc2c1)C1CCCCC1
activity change, negative = inhibition ([1]; at 38 µM (top of the series)): -11.1% (inactive)
Potency [2]: inactive
activity change, negative = inhibition ([3]; at 38 µM (top of the series)): -14.2% (inactive)

COc1cc2c(cc1OC)-c1cc(=Nc3c(C)cc(C)cc3C)n(C)c(=O)n1CC2
activity change, negative = inhibition ([1]; at 38 µM (top of the series)): -25.7% (inactive)
Potency [2]: inactive
activity change, negative = inhibition ([3]; at 38 µM (top of the series)): -16.6% (inactive)

O=C(CCCN1CCC(O)(c2cccc(C(F)(F)F)c2)CC1)c1ccc(F)cc1
activity change, negative = inhibition ([1]; at 38 µM (top of the series)): 14.4% (inactive)
Potency [2]: inactive
activity change, negative = inhibition ([3]; at 38 µM (top of the series)): -2.13% (inactive)

CC(C)(Oc1ccc(CCNC(=O)c2ccc(Cl)cc2)cc1)C(=O)O
activity change, negative = inhibition ([1]; at 17.2 µM (top of the series)): 3.65% (inactive) and 3.52% (inactive)
Potency [2]: inactive
activity change, negative = inhibition ([3]; at 17.2 µM (top of the series)): -9.97% (inactive) and 7.1% (inactive)
